Experimental data reported in ChEMBL document CHEMBL1157539, “Thousands of chemical starting points for antimalarial lead identification” (Nature, 2010).

Legend:
Type in all cases: functional
Plasmodium falciparum [1] = assay: GSK_TCMDC: Inhibition of Plasmodium falciparum 3D7 in whole red blood cells, using parasite LDH activity as an index of growth. Test compounds present at 2uM
Plasmodium falciparum [2] = assay: GSK_TCMDC: Inhibition of Plasmodium falciparum Dd2 in whole red blood cells, using parasite LDH activity as an index of growth. Test compounds present at 2uM
HepG2 = assay: GSK_TCMDC: Percent inhibition of human HepG2 cell line. Test compounds present at 10uM.

With `COc1ccccc1C1CCN(CCCCNC(=O)c2ccc(/C=C/c3cc(Cl)cc(Cl)c3)cc2)CC1` the Inhibition (Plasmodium falciparum [1]) was 96%, the Inhibition (Plasmodium falciparum [2]) was 30% and the Inhibition (HepG2) was 36%.

Work on `CCOC(=O)c1cnc2c(C(F)(F)F)cccc2c1Nc1ccc(O)cc1` yielded an Inhibition (Plasmodium falciparum [1]) of 96%, an Inhibition (Plasmodium falciparum [2]) of 67% and an Inhibition (HepG2) of 0%.

Molecule `O=C(Nc1ccc(OC2CCN(Cc3ccsc3)C2)c(Cl)c1)c1cccs1.O=C(O)C(F)(F)F` (centres undefined) has an Inhibition (Plasmodium falciparum [1]) of 91%, an Inhibition (Plasmodium falciparum [2]) of 87% and an Inhibition (HepG2) of 0%.

In the case of `COc1cccc2cc(C(=O)N[C@@H](CC(C)C)C(=O)N[C@H](C=NN3CCOC3=O)CC(C)C)oc12`, the Inhibition (Plasmodium falciparum [1]) is reported as 90%, the Inhibition (Plasmodium falciparum [2]) is reported as 72% and the Inhibition (HepG2) is reported as 4%.

`Cn1cncc1C(=O)Nc1cccc(-c2ccc(-c3nc4cc(F)ccc4[nH]3)cc2)c1` gave an Inhibition (Plasmodium falciparum [1]) of 100%, an Inhibition (Plasmodium falciparum [2]) of 31% and an Inhibition (HepG2) of 0%.

`COc1cccc(CCNc2nc(NCc3ccccc3)c3cc(OC)c(OC)cc3n2)c1` gave an Inhibition (Plasmodium falciparum [1]) of 100%, an Inhibition (Plasmodium falciparum [2]) of 99% and an Inhibition (HepG2) of 20%.

With `CCC(C)(C)c1ccc2nc(N)nc(N)c2c1C` the Inhibition (Plasmodium falciparum [1]) was 91%, the Inhibition (Plasmodium falciparum [2]) was 82% and the Inhibition (HepG2) was 62%.

Molecule `O=C(NCC1CCN(Cc2cccc(C(F)(F)F)c2)C1)c1cc(-c2cccc(Cl)c2)cs1.O=C(O)C(F)(F)F` (centres undefined) has an Inhibition (Plasmodium falciparum [1]) of 93%, an Inhibition (Plasmodium falciparum [2]) of 14% and an Inhibition (HepG2) of 15%.

Work on `CN1CCC(Oc2ccc(CN3CC[C@H](NC(=O)c4ccc(Cl)c(Cl)c4)C3)cc2Cl)C1.O=C(O)C(F)(F)F` (some centres undefined) yielded an Inhibition (Plasmodium falciparum [1]) of 100%, an Inhibition (Plasmodium falciparum [2]) of 78% and an Inhibition (HepG2) of 68%.

For `O=C(O)C(F)(F)F.Oc1ccc(CCCNc2nc(NCc3ccccc3-c3ccccc3)nc(NC3CCNCC3)n2)cc1`, the Inhibition (Plasmodium falciparum [1]) was 97%, the Inhibition (Plasmodium falciparum [2]) was 2% and the Inhibition (HepG2) was 0%.

For `Cc1ccc2[nH]c(C)cc(=NN=CC=Cc3ccccc3)c2c1`, the Inhibition (Plasmodium falciparum [1]) was 92%, the Inhibition (Plasmodium falciparum [2]) was 28% and the Inhibition (HepG2) was 0%.

`CCNc1cc(C(=O)N[C@@H](Cc2ccccc2)[C@H](O)CNCc2cc(OC)cc(OC)c2)cc(N2CCCS2(=O)=O)c1.Cl` was tested, and the Inhibition (Plasmodium falciparum [1]) was 99%, the Inhibition (Plasmodium falciparum [2]) was 86% and the Inhibition (HepG2) was 0%.

Molecule `Cc1ccc(N2C(N)=NC(N)=NC2c2ccccc2)cc1.Cl` (centres undefined) has an Inhibition (Plasmodium falciparum [1]) of 94%, an Inhibition (Plasmodium falciparum [2]) of 1% and an Inhibition (HepG2) of 11%.

For `CC(=O)N(Cc1nc(-c2cc(C(F)(F)F)cc(C(F)(F)F)c2)cs1)c1c(C)cccc1C`, the Inhibition (Plasmodium falciparum [1]) was 100%, the Inhibition (Plasmodium falciparum [2]) was 99% and the Inhibition (HepG2) was 0%.

For `O=C(O)C(F)(F)F.O=[N+]([O-])c1cccc(CNCC2CCN(Cc3ccc(C(F)(F)F)cc3)CC2)c1`, the Inhibition (Plasmodium falciparum [1]) was 100%, the Inhibition (Plasmodium falciparum [2]) was 23% and the Inhibition (HepG2) was 7%.

`O=C(Nc1ccc(Cl)cc1)N(CC1CC2CCC(C1)N2Cc1ccc(C(F)(F)F)cc1)c1ccc(N2CCOCC2)c(F)c1` (centres undefined) was tested, and the Inhibition (Plasmodium falciparum [1]) was 85%, the Inhibition (Plasmodium falciparum [2]) was 36% and the Inhibition (HepG2) was 31%.

In the case of `Br.CC1(C)NC(N)=NC(=N)N1OCCNCc1ccc(Cl)cc1`, the Inhibition (Plasmodium falciparum [1]) is reported as 95%, the Inhibition (Plasmodium falciparum [2]) is reported as 0% and the Inhibition (HepG2) is reported as 5%.

`Cl.O=[N+]([O-])c1ccc(C(O)CNCCc2ccccc2)cc1OCc1ccccc1` (centres undefined) was tested, and the Inhibition (Plasmodium falciparum [1]) was 94%, the Inhibition (Plasmodium falciparum [2]) was 67% and the Inhibition (HepG2) was 0%.

`CCC(C)CN1CCN(c2ccc(NC(=O)c3cccs3)cc2)CC1C.O=C(O)C(F)(F)F` (centres undefined) showed an Inhibition (Plasmodium falciparum [1]) of 94%, an Inhibition (Plasmodium falciparum [2]) of 94% and an Inhibition (HepG2) of 0%.

`Cc1cc2[nH]c(-c3ccc(C(=O)NCCCN4CCN(c5cccc(Cl)c5)CC4)cc3F)nc2cc1Cl` gave an Inhibition (Plasmodium falciparum [1]) of 99%, an Inhibition (Plasmodium falciparum [2]) of 79% and an Inhibition (HepG2) of 0%.

`CC(C)(CNCc1ccc(C(F)(F)F)cc1)c1nc(-c2ccnc(N)n2)c(-c2ccc(Cl)c(O)c2)[nH]1.Cl` gave an Inhibition (Plasmodium falciparum [1]) of 100%, an Inhibition (Plasmodium falciparum [2]) of 37% and an Inhibition (HepG2) of 32%.

`CCC(O)c1ccc(Br)cc1NC(=O)c1cccc(Cl)c1` (centres undefined) gave an Inhibition (Plasmodium falciparum [1]) of 80%, an Inhibition (Plasmodium falciparum [2]) of 52% and an Inhibition (HepG2) of 0%.

For `CCc1cn2c3c(cc(C(=O)N[C@@H](Cc4ccccc4)[C@H](O)CNC4CC4)cc13)N(CC)S(=O)(=O)CC2.O=CO`, the Inhibition (Plasmodium falciparum [1]) was 98%, the Inhibition (Plasmodium falciparum [2]) was 99% and the Inhibition (HepG2) was 13%.

Work on `CC(=O)Nc1ccc2[nH]cc(C3CCN(CC4CCC(NC(=O)/C=C/c5ccc(Cl)c(Cl)c5)CC4)CC3)c2n1` (centres undefined) yielded an Inhibition (Plasmodium falciparum [1]) of 100%, an Inhibition (Plasmodium falciparum [2]) of 79% and an Inhibition (HepG2) of 17%.

In the case of `Cc1ccc(NC(=O)Nc2ccc(Cl)cc2)cc1-c1ccc(C(=O)Nc2ccncc2)cc1`, the Inhibition (Plasmodium falciparum [1]) is reported as 99%, the Inhibition (Plasmodium falciparum [2]) is reported as 63% and the Inhibition (HepG2) is reported as 54%.

With `CC(C)COc1ccc(Cl)cc1Cc1nc(-c2nc3ccc(CN4CCN(C)CC4)cc3[nH]2)co1.Cl` the Inhibition (Plasmodium falciparum [1]) was 100%, the Inhibition (Plasmodium falciparum [2]) was 57% and the Inhibition (HepG2) was 5%.

Work on `CC(=O)Oc1c(C2CCN(CCCCNC(=O)c3ccc(NC(=O)c4ccc(Cl)cc4)cc3)CC2)ccc2c1CCCC2` yielded an Inhibition (Plasmodium falciparum [1]) of 100%, an Inhibition (Plasmodium falciparum [2]) of 80% and an Inhibition (HepG2) of 21%.

`CCc1c(C)c(C#N)c2nc3ccccc3n2c1NCc1ccco1` showed an Inhibition (Plasmodium falciparum [1]) of 99%, an Inhibition (Plasmodium falciparum [2]) of 90% and an Inhibition (HepG2) of 0%.
